Laboratory results as given in PubChem BioAssay (NCATS).
Inconclusive results are not listed. The source made the active and inactive calls. Unless noted, the call rests on the fitted dose curve; in most records, active means well fitted curve in the direction sought with a large enough effect; inconclusive means small, poorly fitted or top-dose-only effect, or another doubt; inactive means no such curve, though single readings can be large; an effect the other way counts as inactive or inconclusive.

Experiments:
[1] = qHTS profiling for inhibitors of Plasmodium falciparum proliferation (AID 504749); further: nearly all actives have a fitted effect of over 60% in size; further: potency means the concentration at half of the fitted maximal effect;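 on activity, negative = inhibition: 0% = DMSO vehicle and full inhibition = artemisinin control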; conditions: P. falciparum in erythrocytes, SYBR Green DNA, 72 h, at 28.7 µM (top of the series)
Method in brief: (§1)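 SYBR Green fluorescence (ex 485 nm, em 535 nm) reports parasite DNA after 72 h compound exposure of infected red cells at 0.3% parasitemia, 2.5% hematocrit; signal normalized to 0.29 uM artemisinin and vehicle wells.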

[2] = test system: ATS95; assay: as above; conditions: P. falciparum in erythrocytes, SYBR Green DNA, 72 h; series mostly up to 28.7 µM
Method in brief: as §1

[3] = test system: Dd2; assay: as above; conditions: P. falciparum in erythrocytes, SYBR Green DNA, 72 h; series mostly up to 28.7 µM
Method in brief: as §1

[4] = test system: FAB9; assay: as above; conditions: P. falciparum in erythrocytes, SYBR Green DNA, 72 h; series mostly up to 28.7 µM
Method in brief: as §1

[5] = test system: ICS; assay: as above; conditions: P. falciparum in erythrocytes, SYBR Green DNA, 72 h; series mostly up to 28.7 µM
Method in brief: as §1

[6] = test system: SC27B; assay: as above; conditions: P. falciparum in erythrocytes, SYBR Green DNA, 72 h; series mostly up to 28.7 µM
Method in brief: as §1

[7] = test system: Zika virus NS2B-NS3 protease (linked construct); assay: 384 well plate NINDS Rhodamine confirmatory qHTS for Zika virus inhibitors (AID 1347164); conditions: rhodamine-110 peptide substrate fluorescence; series mostly up to 1 mM;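 further: fluorescence from protease cleavage of Ac-LKRR-rhodamine 110 substrate; nearly all actives have a fitted effect of over 65% in size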; further: potency means the concentration at half of the fitted maximal effect
Method in brief: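 Linked NS2B-NS3 protease (final 5, 30 or 60 nM) preincubated ~15 minutes with compounds, then 10 microM Ac-LKRR-Rhodamine 110 added. Fluorescence (485/538 nm) read after 25 minutes at room temperature, normalized to no-enzyme and no-inhibitor controls.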

[8] = Vero cells viability qHTS for Zika virus inhibitors (AID 1347167); conditions: cytotoxicity counter-screen (Zika); series mostly up to 45.9 µM; further: on the % scale 0 is the no-effect control and ±100 the full control effect
Method in brief: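 qHTS titration; 24-48 h compound exposure, 37 degrees C/5% CO2; DMEM, 4% FBS; CellTiter Glo ATP luminescence.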

[9] = target: Mitogen-activated protein kinase 10 (Mus musculus) (UniProt Q61831); assay: JNK3 AlphaScreen Assay (AID 530; active means well fitted curve in either direction with a large enough effect, not every such curve was filed as active;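 further: kinase came from lysate of stimulated human HepG2 cells; signal reports phosphorylation of biotinylated GST-cJun 1-79 at Ser73 with 10 µM ATP; on the % scale 0 is the no-effect control and ±100 the full control effect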); conditions: JNK3 lysate, c-Jun phosphorylation; series mostly up to 57.1 µM
Method in brief: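 HepG2 lysate (IL-1b/TNFa pre-activated) + biotin-GST-cJun 1-79 + anti-pSer73 cJun; cpd titration, 15 min RT; ATP 10 uM start; Tris pH 7.6, MgCl2, DTT, vanadate; beads in EDTA buffer; AlphaScreen.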

[10] = Confirmatory screen GU Rhodamine qHTS for Zika virus inhibitors qHTS (AID 1347157); conditions: purified enzyme assay, Rhodamine110 substrate fluorescence, 15 min; series mostly up to 114 µM; further: potency means the concentration at half of the fitted maximal effect; nearly all actives have a fitted effect of over 70% in size
Method in brief: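 Buffer 10 mM Tris-HCl pH 8.0, 0.01% Tween 20. Unlinked protease 25 nM; compound preincubation 15 min, RT, protected from light. Substrate Rhod110, 1.5 microM; ~15% conversion in 15 min.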

[11] = Confirmatory screen NINDS Rhodamine qHTS for Zika virus inhibitors (AID 1347161); conditions: purified enzyme assay, Rhodamine110 substrate fluorescence, 15 min; series mostly up to 114 µM; further: potency means the concentration at half of the fitted maximal effect; nearly all actives have a fitted effect of over 60% in size
Method in brief: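 Aprotinin served as in-plate control. Conditions: 25 nM linked NS2B-NS3, pH 8.0 Tris buffer, titrated compounds, 15 min preincubation and 15 min reaction with 1.5 microM Rhod110 substrate at room temperature.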

[12] = qHTS profiling of the MIPE4 collection as inhibitors of Plasmodium falciparum (3D7) proliferation (AID 743344; call rule not given here;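 further: scaled between DMSO vehicle wells and 0.29 µM artemisinin as full inhibition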); conditions: P. falciparum 3D7 in erythrocytes, SYBR Green DNA fluorescence, 72 h; at 28.5 µM (top of the series)
Method in brief: (§2)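 Parasite DNA was quantified by SYBR Green I fluorescence (ex 485, em 535 nm) after overnight lysis in saponin/Triton buffer at room temperature. Cultures at 0.3% parasitemia and 2.5% hematocrit were first exposed to compound for 72 h at 37 C; signals were normalised to artemisinin (0.29 uM) and vehicle wells.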

[13] = qHTS profiling of the MIPE4 collection as inhibitors of Plasmodium falciparum (DD2) proliferation (AID 743345; call rule not given here); conditions: P. falciparum Dd2 in erythrocytes, SYBR Green DNA, 72 h; at 28.5 µM (top of the series)
Method in brief: as §2

[14] = qHTS profiling of the MIPE4 collection as inhibitors of Plasmodium falciparum (DD2) proliferation (Rep 2) (AID 743346; call rule not given here); conditions: P. falciparum Dd2 in erythrocytes, SYBR Green DNA, 72 h; at 28.5 µM (top of the series)
Method in brief: as §2

[15] = qHTS profiling of the MIPE4 collection as inhibitors of Plasmodium falciparum (HB3) proliferation (AID 743347; call rule not given here;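 further: plate controls were DMSO vehicle wells for no effect and artemisinin wells for full effect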); conditions: P. falciparum HB3 in erythrocytes, SYBR Green DNA, 72 h; at 28.5 µM (top of the series)
Method in brief: as §2

[16] = target: Rap guanine nucleotide exchange factor 3 (Homo sapiens) (UniProt O95398); assay: Confirmatory qHTS for agonist of cAMP-regulated guanine nucleotide exchange factor 3 (EPAC1) (AID 1645881); conditions: EPAC1 Rap1B BODIPY-GDP exchange fluorescence, 100% = cAMP control response; series mostly up to 154 µM;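 further: EPAC1 catalysed release of BODIPY-GDP from Rap1B seen as fluorescence loss; nearly all actives have a fitted effect of over 75% in size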
Chain of Rap guanine nucleotide exchange factor 3 (Homo sapiens) (O95398 whole entry, looked up): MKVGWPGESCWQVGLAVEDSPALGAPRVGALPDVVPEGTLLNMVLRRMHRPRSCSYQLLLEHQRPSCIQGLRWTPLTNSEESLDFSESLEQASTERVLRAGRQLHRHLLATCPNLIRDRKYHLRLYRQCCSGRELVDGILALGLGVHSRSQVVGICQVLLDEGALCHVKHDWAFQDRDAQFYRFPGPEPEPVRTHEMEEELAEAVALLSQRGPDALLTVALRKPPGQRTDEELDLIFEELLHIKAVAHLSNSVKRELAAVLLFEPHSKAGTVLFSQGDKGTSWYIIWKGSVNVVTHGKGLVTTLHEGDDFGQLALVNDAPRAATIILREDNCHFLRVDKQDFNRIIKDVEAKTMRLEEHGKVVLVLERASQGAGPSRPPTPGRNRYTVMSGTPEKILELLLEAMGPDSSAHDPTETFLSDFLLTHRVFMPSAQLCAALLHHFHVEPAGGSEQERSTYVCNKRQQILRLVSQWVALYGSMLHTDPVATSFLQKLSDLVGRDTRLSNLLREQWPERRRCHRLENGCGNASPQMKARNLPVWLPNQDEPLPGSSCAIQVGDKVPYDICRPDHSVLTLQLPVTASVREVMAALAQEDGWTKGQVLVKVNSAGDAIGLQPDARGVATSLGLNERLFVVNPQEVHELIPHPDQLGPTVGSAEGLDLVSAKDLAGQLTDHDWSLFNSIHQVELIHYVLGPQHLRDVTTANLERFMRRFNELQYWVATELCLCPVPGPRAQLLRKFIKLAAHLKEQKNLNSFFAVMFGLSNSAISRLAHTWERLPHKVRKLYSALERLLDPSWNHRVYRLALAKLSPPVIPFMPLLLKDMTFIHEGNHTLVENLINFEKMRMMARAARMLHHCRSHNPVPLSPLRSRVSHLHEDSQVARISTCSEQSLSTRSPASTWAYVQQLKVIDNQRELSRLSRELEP

[17] = target: Rap guanine nucleotide exchange factor 4 (Homo sapiens) (UniProt Q8WZA2); assay: Confirmatory qHTS for agonist of cAMP-regulated guanine nucleotide exchange factor 4 (EPAC2) (AID 1645884); conditions: EPAC2 GEF activity, Rap1B-BODIPY-GDP fluorescence, percent relative to cAMP agonist control; series mostly up to 154 µM;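 further: nucleotide exchange releases bodipy-GDP from Rap1 and this lowers its fluorescence; on the % scale 0 is the no-effect control and ±100 the full control effect; nearly all actives have a fitted effect of over 65% in size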
Chain of Rap guanine nucleotide exchange factor 4 (Homo sapiens) (Q8WZA2 whole entry, looked up): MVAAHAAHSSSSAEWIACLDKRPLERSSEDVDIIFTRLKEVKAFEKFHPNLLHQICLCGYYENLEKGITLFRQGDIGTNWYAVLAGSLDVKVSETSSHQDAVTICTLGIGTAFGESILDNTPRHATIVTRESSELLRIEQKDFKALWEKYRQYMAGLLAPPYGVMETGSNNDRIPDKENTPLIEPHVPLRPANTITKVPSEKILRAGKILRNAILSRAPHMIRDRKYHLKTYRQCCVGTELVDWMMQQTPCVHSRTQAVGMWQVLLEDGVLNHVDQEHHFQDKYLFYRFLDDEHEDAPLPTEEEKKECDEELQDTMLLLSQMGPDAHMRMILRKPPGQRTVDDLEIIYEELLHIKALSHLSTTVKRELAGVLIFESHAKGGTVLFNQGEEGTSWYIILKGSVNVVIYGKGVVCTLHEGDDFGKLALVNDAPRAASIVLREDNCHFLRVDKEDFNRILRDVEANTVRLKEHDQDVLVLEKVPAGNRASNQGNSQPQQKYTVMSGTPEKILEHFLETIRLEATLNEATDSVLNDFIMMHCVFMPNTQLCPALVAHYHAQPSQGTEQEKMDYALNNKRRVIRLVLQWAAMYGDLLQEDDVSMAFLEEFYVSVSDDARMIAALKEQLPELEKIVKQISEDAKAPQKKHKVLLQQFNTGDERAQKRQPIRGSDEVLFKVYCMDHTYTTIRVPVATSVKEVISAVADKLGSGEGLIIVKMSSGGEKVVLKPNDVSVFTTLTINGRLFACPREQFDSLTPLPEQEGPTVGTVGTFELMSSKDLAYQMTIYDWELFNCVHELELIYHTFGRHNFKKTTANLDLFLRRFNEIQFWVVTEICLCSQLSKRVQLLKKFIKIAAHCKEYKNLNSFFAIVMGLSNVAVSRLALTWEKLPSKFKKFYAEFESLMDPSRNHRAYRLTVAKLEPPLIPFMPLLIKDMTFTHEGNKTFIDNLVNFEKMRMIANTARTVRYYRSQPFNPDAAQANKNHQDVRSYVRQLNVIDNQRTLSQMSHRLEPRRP

[18] = target: Cytochrome P450 2C9 (Homo sapiens) (UniProt P11712); assay: qHTS Assay for Inhibitors and Substrates of Cytochrome P450 2C9 (AID 883); conditions: recombinant CYP2C9, luciferin-H luminescence, 60 min; series mostly up to 57.1 µM; further: potency means the concentration at half of the fitted maximal effect; nearly all actives have a fitted effect of over 60% in size
Chain of Cytochrome P450 2C9 (Homo sapiens) (P11712 whole entry, looked up): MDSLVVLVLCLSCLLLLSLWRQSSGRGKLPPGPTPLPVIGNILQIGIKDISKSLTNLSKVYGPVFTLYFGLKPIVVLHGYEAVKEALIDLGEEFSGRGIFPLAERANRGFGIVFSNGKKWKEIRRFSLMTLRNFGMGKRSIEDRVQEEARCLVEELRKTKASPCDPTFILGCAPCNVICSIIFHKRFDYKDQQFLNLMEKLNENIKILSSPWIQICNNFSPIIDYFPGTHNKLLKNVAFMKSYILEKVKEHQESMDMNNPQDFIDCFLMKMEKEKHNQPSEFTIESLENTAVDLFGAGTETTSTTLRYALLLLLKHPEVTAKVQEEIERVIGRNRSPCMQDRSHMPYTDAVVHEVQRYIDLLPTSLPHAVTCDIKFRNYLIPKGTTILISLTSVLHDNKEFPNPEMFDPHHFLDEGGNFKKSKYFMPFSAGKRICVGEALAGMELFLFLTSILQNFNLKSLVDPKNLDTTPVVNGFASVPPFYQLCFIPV
Method in brief: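 Signal: luciferase luminescence reporting luciferin produced by CYP2C9. Conditions: 10nM enzyme, Luciferin-H 100uM at KM, 25mM KPO4, 37C, 60 min NADPH-driven reaction. Reference: 57uM sulphaphenazole as 100% inhibition.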

[19] = target: N-terminal Xaa-Pro-Lys N-methyltransferase 1 (Homo sapiens) (UniProt Q9BV86); assay: Confirmatory qHTS for Inhibitors of N-terminal methyltransferase 1 (NTMT1): MTaseGlo Assay (AID 1645874); conditions: NTMT1 enzyme, MTase-Glo SAH luminescence; series mostly up to 100 µM; further: potency means the concentration at half of the fitted maximal effect; nearly all actives have a fitted effect of over 65% in size
Chain of N-terminal Xaa-Pro-Lys N-methyltransferase 1 (Homo sapiens) (Q9BV86 whole entry, looked up): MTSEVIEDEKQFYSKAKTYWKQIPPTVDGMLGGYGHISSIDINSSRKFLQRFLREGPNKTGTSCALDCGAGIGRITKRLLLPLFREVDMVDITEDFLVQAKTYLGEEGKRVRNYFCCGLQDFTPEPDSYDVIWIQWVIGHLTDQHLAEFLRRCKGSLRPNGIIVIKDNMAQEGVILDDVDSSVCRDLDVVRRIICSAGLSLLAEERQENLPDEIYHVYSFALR
Method in brief: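 SPKRIA peptide at 1 uM was methylated by 125 nM NTMT1 using 100 uM SAM over 30 min at room temperature, following a 15 min compound preincubation. Product SAH was detected luminescently.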

[20] = Counterscreen qHTS for small molecule stabilizers of the endoplasmic reticulum resident proteome: GLuc-NoTag assay (AID 1508627); conditions: Gaussia luciferase NoTag secretion counterscreen, luminescence, thapsigargin 100 nM for final 4 h; series mostly up to 76.4 µM;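 further: SH-SY5Y cells given compound then 100 nM thapsigargin to empty ER calcium; 0% = thapsigargin alone and -100% = DMSO vehicle control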
Method in brief: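 Counterscreen line: SH-SY5Y-GLuc-NoTag. Seed, 5 h; compound, 19 h; thapsigargin 100 nM, 4 h; 37C/5% CO2. Readout: secreted GLuc luminescence, coelenterazine 0.07x final, no lysis.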

In the case of `CCCCC(=O)N(Cc1ccc(-c2ccccc2-c2nn[nH]n2)cc1)C(C(=O)O)C(C)C` (stereo not given), the activity, negative = inhibition ([1]; parasite line A) is reported as 9.14% (inactive), the activity, negative = inhibition ([1]; parasite line B) is reported as 6.89% (inactive) and the Potency [2] is reported as “inactive”. The Potency [3] was “inactive”, the Potency [4] was “inactive” and the Potency [5] was 7.94 µM (active). The Potency [6] was “inactive”.

In the case of `CC[C@H](C)[C@H]1O[C@]2(CC[C@@H]1C)C[C@@H]1C[C@@H](C/C=C(\C)[C@@H](O[C@H]3C[C@H](OC)[C@@H](O[C@H]4C[C@H](OC)[C@@H](O)[C@H](C)O4)[C@H](C)O3)[C@@H](C)/C=C/C=C3\CO[C@@H]4[C@H](O)C(C)=C[C@@H](C(=O)O1)[C@]34O)O2`, the Potency [7] is reported as “inactive” and the Potency [8] is reported as “inactive”.

For `Clc1ccccc1CNCC1CCC(CNCc2ccccc2Cl)CC1` (stereo not given), the Potency [9] was “inactive”.

For `CC(=O)N1c2ccc(-c3ccc(C(=O)O)cc3)cc2C(Nc2ccc(Cl)cc2)CC1C` (stereo not given), the Potency [10] was 17.5 µM (active), the Potency [11] was 12.4 µM (active) and the Potency [7] was 70.8 µM (active).

In the case of `O=C(O)c1ccc(O)c2ncc(N3CCCN(CCc4cccc5ccccc45)CC3)cc12`, the Potency [10] is reported as 13.9 µM (active), the Potency [11] is reported as 13.9 µM (active) and the Potency [8] is reported as “inactive”.

In the case of `CC1(C)N=C(N)N=C(N)N1c1ccc(Cl)cc1`, the parasite growth, % of DMSO control [12] is reported as 5.76%, the parasite growth remaining, % of DMSO control (lower = more inhibition) [13] is reported as 13.5% and the parasite growth, % of control (lower = inhibition) [14] is reported as 19.9%. It also gave a growth, % of control [15] of 2.49%.

For `C#C[C@]1(OC(C)=O)CC[C@H]2[C@@H]3CCC4=CC(=O)CC[C@@H]4[C@H]3CC[C@@]21C`, the outcome [16] was “inactive” and the outcome [17] was “inactive”.

In the case of `Cc1nc2c(O)cccc2c(=O)[nH]1`, the Potency [9] is reported as “inactive” and the Potency [18] is reported as 3.98 µM (active).

In the case of `Cn1cc(C2=C(c3cn(CCCSC(=N)N)c4ccccc34)C(=O)NC2=O)c2ccccc21`, the Potency [19] is reported as 6.02 µM (active).

With `Nc1ncnc2c1c(I)cn2C1OC(CO)C(O)C1O` (stereo not given) the Potency [19] was 0.851 µM (active).

With `O=c1[nH]ccc2c(S(=O)(=O)N3CCCNCC3)cccc12` the Potency [20] was “inactive”.

In the case of `CN1CCN(CCC=C2c3ccccc3Sc3ccc(S(=O)(=O)N(C)C)cc32)CC1`, the Potency [2] is reported as 11.2 µM (active), the Potency [3] is reported as 12.6 µM (active) and the Potency [4] is reported as “inactive”. For the same molecule, the Potency [5] was 7.94 µM (active) and the Potency [6] was 11.2 µM (active).

With `O=C(O)c1ccc2c3c1cccc3c(=O)n1c3ccccc3nc21` the Potency [18] was 0.158 µM (active), the parasite growth, % of DMSO control [12] was 91.8% and the parasite growth remaining, % of DMSO control (lower = more inhibition) [13] was 97.7%. It also gave a parasite growth, % of control (lower = inhibition) [14] of 85.8% and a growth, % of control [15] of 60.1%.

In the case of `CS(=O)(=O)CCNCc1nc(-c2ccc3ncnc(Nc4ccc(OCc5cccc(F)c5)c(Cl)c4)c3c2)cs1`, the Potency [20] is reported as “inactive”.

With `CCC(=O)O[C@H]1CC[C@H]2[C@@H]3CCc4cc(O)ccc4[C@H]3CC[C@]12C` the outcome [16] was “inactive” and the outcome [17] was “inactive”.
